According to PubChem BioAssay (EPA / NIEHS):
Results filed as inconclusive are left out. Active and inactive are the calls of the source. The calls were made as follows: active = hit-call score of the fitted dose curve at least 0.9, where 1 is the maximum; inconclusive = response in the unintended direction; inactive = score below 0.9.

target: THRB (gene 7068) (UniProt P10828); assay: TOX21_TRB_COA_Antagonist_Followup_ratio: Tox21 Thyroid Hormone Receptor beta Antagonism through Coactivator Recruitment Follow-Up Assay, Ratio (AID 2283967)
Sequence (P10828 whole entry, looked up, the tested form may be a part): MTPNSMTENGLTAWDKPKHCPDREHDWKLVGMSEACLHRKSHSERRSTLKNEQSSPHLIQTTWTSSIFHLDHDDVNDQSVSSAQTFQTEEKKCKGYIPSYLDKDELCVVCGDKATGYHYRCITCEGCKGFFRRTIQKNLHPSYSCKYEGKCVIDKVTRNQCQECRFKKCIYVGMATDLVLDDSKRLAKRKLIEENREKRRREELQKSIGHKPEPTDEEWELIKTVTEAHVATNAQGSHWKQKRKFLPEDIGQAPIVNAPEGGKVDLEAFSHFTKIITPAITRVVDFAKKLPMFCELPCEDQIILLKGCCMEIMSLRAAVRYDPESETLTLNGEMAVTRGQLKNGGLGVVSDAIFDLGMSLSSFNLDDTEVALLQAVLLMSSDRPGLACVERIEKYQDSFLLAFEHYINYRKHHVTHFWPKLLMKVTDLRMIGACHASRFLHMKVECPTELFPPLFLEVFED
How it was run: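 Coactivator recruitment to the GST-tagged TRb ligand-binding domain (5.0 nM) was read as the 520/495 nm TR-FRET ratio, using 200 nM fluorescein SRC-2 peptide and 2 nM terbium anti-GST. Scaled between DMSO and T3 wells; loss of signal fitted.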

Compound | outcome | AC50
NC(N)=NCc1cccc(I)c1 | inactive | –
Nc1c2ccccc2nc2ccccc12 | inactive | –
CCCC(=O)O[C@]1(C(=O)CCl)[C@@H](C)C[C@H]2[C@@H]3CCC4=CC(=O)C=C[C@]4(C)[C@@]3(F)C(=O)C[C@@]21C | inactive | –
CCCCCCNC(=O)n1cc(F)c(=O)[nH]c1=O | inactive | –
CO[C@H]1C[C@@H]2CC[C@@H](C)[C@@](O)(O2)C(=O)C(=O)N2CCCC[C@H]2C(=O)O[C@H]([C@H](C)C[C@@H]2CC[C@@H](OCCO)[C@H](OC)C2)CC(=O)[C@H](C)/C=C(\C)[C@@H](O)[C@@H](OC)C(=O)[C@H](C)C[C@H](C)\C=C/C=C/C=C/1C | inactive | –
O=C1C(=O)c2ncccc2-c2cccnc21 | inactive | –
CC1(C)N=C(N)N=C(N)N1c1ccc(Cl)cc1 | inactive | –
COC(=O)Nc1nc2ccc(Sc3ccccc3)cc2[nH]1 | inactive | –
C#CCC(Cc1cnc2nc(N)nc(N)c2n1)c1ccc(C(=O)N[C@@H](CCC(=O)O)C(=O)O)cc1 (some centres undefined) | inactive | –
O=c1[nH]c(=O)n([C@H]2C[C@H](O)[C@@H](CO)O2)cc1F | inactive | –
Cc1nc2ccccc2n1Cc1ccc(Cl)cc1 | inactive | –
O=C(O)c1cccc(-c2noc(-c3ccccc3F)n2)c1 | inactive | –
Cc1cc(Nc2ccccc2C(=O)O)ccc1Cl | inactive | –
CC(C)=CCC1=C(O)c2ccccc2C(=O)C1=O | – | 31.3 µM (active)
